Results on 33 compounds are retold here after PubChem BioAssay (NCATS).

Values joined by “and” are separate entries in the source; they are usually repeats but may differ in a detail not shown here. Identical values can stand only once. Records with an inconclusive call do not appear.

The nature of this test: qHTS Assay for Lipid Storage Modulators (AID 1519). Particulars: Drosophila S3 cells, BODIPY lipid droplet/cell ratio, laser cytometry; measured here: lipid channel max response; cells loaded with oleic acid. In short, it runs like this:
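Cells seeded at 5,000 per well were treated with compounds over a concentration series and loaded with oleic acid (400 uM, as added). Lipid droplet fluorescence (488 nm excitation, 500-530 nm channel) was read by laser-scanning cytometry and normalized to 20 uM Triacsin C.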
Take `CCN(CC)C(=O)N1CCN(C)CC1`: the max response was 2.25% and 24.5%. As for `CCCCC1=NC2(CCCC2)C(=O)N1Cc1ccc(-c2ccccc2-c2nn[nH]n2)cc1`, the max response amounted to 9.2%. As for `CN(C)CCCOc1nn(Cc2ccccc2)c2ccccc12`, the max response was -2.83%. The result for `CN(C)CC/C=C1\c2ccccc2Sc2ccc(Cl)cc21` reads -14.2% and 16.4%; that for `Cc1c(N(C)CS(=O)(=O)O)c(=O)n(-c2ccccc2)n1C`, -5.13% and 21%; that for `Nc1nc2ncc(CNc3ccc(C(=O)N[C@@H](CCC(=O)O)C(=O)O)cc3)nc2c(=O)[nH]1`, -8.4% and 15.7%. As to `CCCC(=O)Nc1ccc(OCC(O)CNC(C)C)c(C(C)=O)c1` (stereo not drawn), the max response was determined as 24.3%. As to `O=C(COc1ccc(Cl)cc1)N1CCN(Cc2ccc3c(c2)OCO3)CC1`, the max response was -4.72%. As to `Cc1cc(=O)n(-c2ccccc2)n1C`, the max response is 1.09% and 14.3%. Take `CC(=O)N(O)CCCCCNC(=O)CCC(=O)N(O)CCCCCNC(=O)CCC(=O)N(O)CCCCCN`: the max response was -12.1% and 27.1%.

In the case of `COc1ccc(CCN2CCC(Nc3nc4ccccc4n3Cc3ccc(F)cc3)CC2)cc1`, the max response is -24.1% and 21%. Consider `CCCCOc1cc(C(=O)NCCN(CC)CC)c2ccccc2n1`, for which the max response is -8.39% and 23.8%. The result for `O=C1c2ccccc2C(=O)C1c1ccccc1` reads -14% and 33.1%; that for `CN1CCC(=C2c3ccccc3Sc3ccccc32)CC1`, -0.527% and 23.3%. Then `CCN(CCCc1ccccc1)CCCc1ccccc1`, with -0.884% and 21.1%; and `CCCCc1nc(Cl)c(CO)n1Cc1ccc(-c2ccccc2-c2nn[nH]n2)cc1`, with 25.7%.

As for `CCOC(=O)n1ccn(C)c1=S`, the max response was -8.09% and 22%. For the compound `COc1cc(OC)cc(OC)c1`, the max response is 3%. The result for `CN1CCN(C(c2ccccc2)c2ccccc2)CC1` reads -3.01% and 29.7%; that for `CC(C)N=C(N)/N=C(\N)Nc1ccc(Cl)cc1`, -11.8%; that for `CNCCC=C1c2ccccc2CCc2ccccc21`, -6.43% and 39.3%. Then `CC(O)(P(=O)(O)O)P(=O)(O)O`, with -0.531%; and `CCN(CC)CCOC(=O)C(c1ccccc1)C1CCCCC1` (stereo not drawn), with 13.6%.

Consider `O=C(OCC(O)CO)c1ccccc1Nc1ccnc2cc(Cl)ccc12` (stereo not drawn), for which the max response amounted to 7.83%. The result for `CC(C)NC[C@@H](O)COc1cccc2ccccc12` reads -1.83% [middle of 4 runs]; that for `C=C(CC)C(=O)c1ccc(OCC(=O)O)c(Cl)c1Cl`, -2.15% and 13.8%. The result for `C[N+]1(CCCCC[N+]2(C)CCCC2)CCCC1` reads -15.5% and 11.1% and -3.95%. Then `CCOc1ccc(Cc2nccc3cc(OCC)c(OCC)cc23)cc1OCC`, with -26.4%. Consider `OC(CCN1CCCCC1)(c1ccccc1)c1ccccc1`, for which the max response is -4.61% and 14.1%. The result for `CC(C)(CO)[C@@H](O)C(=O)NCCCO` reads 22.3%; that for `O=C(CCCN1CCC(O)(c2ccc(Br)cc2)CC1)c1ccc(F)cc1`, -9.42%.

For the compound `COc1ccc(OC)c(C(O)CNC(=O)CN)c1` (stereo not drawn), the max response stood at 23.2%. For `Cc1ccc(C(=O)C(C)CN2CCCCC2)cc1` (stereo not drawn), the max response was found to be 11.2%.
